The record followed here is PubChem BioAssay (EPA / NIEHS).

Test [1] in a line: BSK_hDFCGF_SRB: Viability Assessment in the BioMAP Diversity Plus: hDFCGF Assay (AID 2283061).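 Note: cells exposed to compound for 24 h before the read.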 Conditions: primary human foreskin fibroblasts. In outline: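 SRB-based viability read on primary human skin fibroblasts at 24 h: TCA fixation, 0.1% dye, 560 nm. Gain or loss of signal is fitted against the DMSO negative control.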
Read-out in test [2]: TIMP metallopeptidase inhibitor 1 (TIMP1), TIMP1 (gene 7076)
Description: BSK_hDFCGF_TIMP1: BioMAP Diversity Plus: hDFCGF Assay for TIMP metallopeptidase inhibitor 1 (TIMP1) Biomarker Activity (AID 2283062). Conditions: primary human foreskin fibroblasts; actives raise or lower the signal. In outline: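 Bidirectional curve fitting against DMSO baseline yielded this endpoint, based on ELISA detection of TIMP-1 in primary human foreskin fibroblasts exposed to compound for 24 h.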

Read-out in test [3]: Monokine induced gamma interferon (MIG), CXCL9 (gene 4283)
Description: BSK_hDFCGF_MIG: BioMAP Diversity Plus: hDFCGF Assay for Monokine induced gamma interferon (MIG) Biomarker Activity (AID 2283063). Conditions: primary human foreskin fibroblasts; actives raise or lower the signal. The procedure, abridged:
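Endpoint derived by bidirectional fitting relative to DMSO; MIG quantified via ELISA in primary human foreskin fibroblasts harvested 24 h after dosing.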

Read-out in test [4]: Matrix Metallopeptidase 1 (MMP1), MMP1 (gene 4312)
Description: BSK_hDFCGF_MMP1: BioMAP Diversity Plus: hDFCGF Assay for Matrix Metallopeptidase 1 (MMP1) Biomarker Activity (AID 2283064). Conditions: primary human foreskin fibroblasts; actives raise or lower the signal. The procedure, abridged:
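Primary human foreskin fibroblasts in the hDFCGF system were dosed with test chemical, and MMP1 was measured by ELISA 24 h later. Values come from bidirectional curve fitting against the DMSO baseline.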

Read-out in test [5]: Vascular cell adhesion molecule 1 (VCAM1), VCAM1 (gene 7412)
Description: BSK_hDFCGF_VCAM1: BioMAP Diversity Plus: hDFCGF Assay for Vascular cell adhesion molecule 1 (VCAM1) Biomarker Activity (AID 2283065).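 For AC50: VCAM-1 protein level quantified by ELISA after 24 h chemical exposure.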 To be noted: primary human foreskin fibroblasts; actives raise or lower the signal. In outline:
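Measured after 24 h chemical treatment of primary human skin fibroblasts, VCAM-1 was detected by ELISA and concentration-response analysed in both directions versus DMSO vehicle.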

Read-out in test [6]: Plasminogen activator inhibitor-1 (PAI1), SERPINE1 (gene 5054)
Description: BSK_hDFCGF_PAI1: BioMAP Diversity Plus: hDFCGF Assay for Plasminogen activator inhibitor-1 (PAI1) Biomarker Activity (AID 2283066). To be noted: primary human foreskin fibroblasts; actives raise or lower the signal. The procedure, abridged: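 Human foreskin fibroblast primary cells, 24 h chemical exposure; PAI-1 measured by ELISA. Bidirectional fitting relative to DMSO; parallel cultures stained with SRB for total protein to flag overt cytotoxicity.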

Read-out in test [7]: Intercellular Adhesion Molecule 1 (ICAM1), ICAM1 (gene 3383)
Description: BSK_KF3CT_ICAM1: BioMAP Diversity Plus: KF3CT Assay for Intercellular Adhesion Molecule 1 (ICAM1) Biomarker Activity (AID 2283067). To be noted: primary human keratinocytes with fibroblasts; actives raise or lower the signal. The procedure, abridged:
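Bidirectional curve fitting against a DMSO baseline was applied to ICAM-1 ELISA signal from primary human skin co-cultures harvested 24 h after treatment, with SRB staining of parallel wells for overt cytotoxicity.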

Read-out in test [8]: Interferon-gamma inducible Protein 10 (IP10), CXCL10 (gene 3627)
Description: BSK_KF3CT_IP10: BioMAP Diversity Plus: KF3CT Assay for Interferon-gamma inducible Protein 10 (IP10) Biomarker Activity (AID 2283068). Conditions: primary human keratinocytes with fibroblasts; actives raise or lower the signal. In outline: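 Human keratinocyte plus foreskin fibroblast primary co-culture exposed to test chemical for 24 h; IP-10 measured by ELISA. Concentration-response fitted bidirectionally against DMSO control as baseline.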

Test [9] in a line: BSK_KF3CT_SRB: Viability Assessment in the BioMAP Diversity Plus: KF3CT Assay (AID 2283069).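 Note: total protein by sulforhodamine B staining as a cytotoxicity measure; read 24 h after compound addition.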 Conditions: primary human keratinocytes with fibroblasts. In outline: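 Human primary keratinocyte plus foreskin fibroblast co-culture exposed to chemicals for 24 h. Total protein measured by 0.1% sulforhodamine B staining after 10% TCA fixation, read at 560 nm; bidirectional fitting versus DMSO baseline.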

Read-out in test [10]: Interleukin-1 alpha (IL1a), IL1A (gene 3552)
Description: BSK_KF3CT_IL1a: BioMAP Diversity Plus: KF3CT Assay for Interleukin-1 alpha (IL1a) Biomarker Activity (AID 2283070). Conditions: primary human keratinocytes with fibroblasts; actives raise or lower the signal. In outline:
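Human keratinocyte plus foreskin fibroblast primary co-culture, sampled 24 h after chemical dosing. IL-1a measured by ELISA; responses fitted bidirectionally against DMSO baseline (negative control), so gain or loss of signal both count.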

Read-out in test [11]: TIMP metallopeptidase inhibitor 2 (TIMP2), TIMP2 (gene 7077)
Description: BSK_KF3CT_TIMP2: BioMAP Diversity Plus: KF3CT Assay for TIMP metallopeptidase inhibitor 2 (TIMP2) Biomarker Activity (AID 2283071). Conditions: primary human keratinocytes with fibroblasts; actives raise or lower the signal. The procedure, abridged:
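Co-culture of human primary keratinocytes and foreskin fibroblasts, measured 24 h after chemical dosing. TIMP-2 quantified by ELISA and fitted in both directions relative to DMSO. Cytotoxicity checked in parallel cultures by SRB total-protein staining.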

Read-out in test [12]: Transforming growth factor beta 1 (TGFb1), TGFB1 (gene 7040)
Description: BSK_KF3CT_TGFb1: BioMAP Diversity Plus: KF3CT Assay for Transforming growth factor beta 1 (TGFb1) Biomarker Activity (AID 2283072). To be noted: primary human keratinocytes with fibroblasts; actives raise or lower the signal. In outline:
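Human keratinocyte/foreskin fibroblast co-culture; TGF-b1 measured by ELISA 24 h after dosing, fitted bidirectionally versus DMSO. Cytotoxicity checked in parallel cultures by total protein (SRB staining, 560 nm).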

Read-out in test [13]: C-C motif chemokine 2 (Homo sapiens) (UniProt P13500)
Description: BSK_KF3CT_MCP1: BioMAP Diversity Plus: KF3CT Assay for Monocyte Chemoattractant Protein 1 (MCP1/CCL2) Biomarker Activity (AID 2283073). To be noted: primary human keratinocytes with fibroblasts; actives raise or lower the signal. In outline:
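Biomarker MCP-1 is measured by ELISA in primary human keratinocytes co-cultured with foreskin fibroblasts, 24 h after chemical treatment; DMSO serves as the negative control and activity baseline.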

Read-out in test [14]: Matrix Metallopeptidase 9 (MMP9), MMP9 (gene 4318)
Description: BSK_KF3CT_MMP9: BioMAP Diversity Plus: KF3CT Assay for Matrix Metallopeptidase 9 (MMP9) Biomarker Activity (AID 2283074).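 For AC50: MMP9 protein level quantified by ELISA in the co-culture.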 To be noted: primary human keratinocytes with fibroblasts; actives raise or lower the signal. The procedure, abridged:
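Keratinocyte plus foreskin fibroblast human primary skin co-culture was dosed with chemical and MMP-9 was quantified by ELISA 24 h later. Bidirectional curve fitting used DMSO as negative control and activity baseline.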

Read-out in test [15]: urokinase plasminogen activator (uPA), PLAU (gene 5328)
Description: BSK_KF3CT_uPA: BioMAP Diversity Plus: KF3CT Assay for urokinase plasminogen activator (uPA) Biomarker Activity (AID 2283075). To be noted: primary human keratinocytes with fibroblasts; actives raise or lower the signal. In outline: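 Human keratinocyte plus foreskin fibroblast primary co-culture exposed to chemical for 24 h. uPA levels were quantified by ELISA, and activity was fitted bidirectionally against a DMSO negative-control baseline.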

Read-out in test [16]: CD40, CD40 (gene 958)
Description: BSK_LPS_CD40: BioMAP Diversity Plus: LPS Assay for CD40 Biomarker Activity (AID 2283076). Conditions: primary human HUVEC with PBMC; actives raise or lower the signal. The procedure, abridged: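 Using a multiplexed primary human co-culture (umbilical vein endothelium plus PBMC), CD40 was read by ELISA 24 h after dosing, with cytotoxicity tracked by sulforhodamine B staining of parallel cultures and activity fitted bidirectionally versus DMSO.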

Read-out in test [17]: E-selectin (Homo sapiens) (UniProt P16581)
Description: BSK_LPS_Eselectin: BioMAP Diversity Plus: LPS Assay for Eselectin Biomarker Activity (AID 2283077). To be noted: primary human HUVEC with PBMC; actives raise or lower the signal. The procedure, abridged:
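Dose chemical onto LPS-driven HUVEC/PBMC co-culture; after 24 h, run ELISA for E-selectin; fit up- and down-going responses relative to DMSO control.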

Read-out in test [18]: Interleukin-8 (IL8), CXCL8 (gene 3576)
Description: BSK_LPS_IL8: BioMAP Diversity Plus: LPS Assay for Interleukin-8 (IL8) Biomarker Activity (AID 2283078). Conditions: primary human HUVEC with PBMC; actives raise or lower the signal. In outline:
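In this LPS system, chemical-treated human umbilical vein endothelium/PBMC co-cultures were harvested at 24 h for IL-8 ELISA.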

A short description of test [19]: BSK_LPS_SRB: Viability Assessment in the BioMAP Diversity Plus: LPS Assay (AID 2283079).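 Note: total protein by sulforhodamine B absorbance as a cytotoxicity measure; measured one day after compound addition.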 To be noted: primary human HUVEC with PBMC. The procedure, abridged: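 Cytotoxicity endpoint in human endothelial–PBMC co-culture: 24 h exposure, then SRB (0.1%) staining, 560 nm read.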
Read-out in test [20]: Interleukin-1 alpha (IL1a), IL1A (gene 3552)
Description: BSK_LPS_IL1a: BioMAP Diversity Plus: LPS Assay for Interleukin-1 alpha (IL1a) Biomarker Activity (AID 2283080). To be noted: primary human HUVEC with PBMC; actives raise or lower the signal. The procedure, abridged:
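Primary human HUVEC and PBMC co-culture stimulated with LPS is dosed and harvested at 24 h. Both increases and decreases in ELISA-measured IL-1a are scored relative to DMSO.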

“And” between values parts separate entries of the source, which are not always exact repeats. Equal entries are not always repeated. Where a structure was tested more than once in an assay, its records may differ in their call. The source made the active and inactive calls. Rule for the calls: active = hit-call score of the fitted dose curve at least 0.9, where 1 is the maximum; inactive = score below 0.9.

Chain of E-selectin (Homo sapiens) (P16581 whole entry, looked up): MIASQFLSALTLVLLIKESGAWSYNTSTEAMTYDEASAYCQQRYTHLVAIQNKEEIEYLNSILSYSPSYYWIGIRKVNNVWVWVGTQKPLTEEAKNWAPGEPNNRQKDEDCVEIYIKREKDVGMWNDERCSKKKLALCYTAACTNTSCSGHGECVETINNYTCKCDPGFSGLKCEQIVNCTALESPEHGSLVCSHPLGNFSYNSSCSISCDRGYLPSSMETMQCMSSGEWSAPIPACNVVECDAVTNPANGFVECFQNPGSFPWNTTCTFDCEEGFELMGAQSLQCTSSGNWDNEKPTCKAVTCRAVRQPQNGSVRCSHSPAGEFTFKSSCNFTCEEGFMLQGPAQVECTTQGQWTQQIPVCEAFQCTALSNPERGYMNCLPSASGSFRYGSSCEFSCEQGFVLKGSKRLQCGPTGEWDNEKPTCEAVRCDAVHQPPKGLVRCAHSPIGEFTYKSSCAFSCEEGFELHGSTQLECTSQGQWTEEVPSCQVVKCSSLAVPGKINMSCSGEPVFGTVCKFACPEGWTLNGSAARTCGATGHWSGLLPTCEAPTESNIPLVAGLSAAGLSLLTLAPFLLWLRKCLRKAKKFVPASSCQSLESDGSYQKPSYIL

As usually defined, the AC50 is the concentration at which the activity in the assay is half-maximal. For the molecule `CCCCC/C=C/C=C/C=O`, the AC50 in test [1] is 12.7 µM (active); in test [2] it was 12.7 µM (active); in test [3], 25.1 µM (active); in test [4], 20 µM (active); in [5], 6.87 µM (active); in test [6], 8.82 µM (active). In addition, the AC50 was 29.3 µM (active) in test [7]; 29.4 µM (active) in test [8]; 32.6 µM (active) in test [9]; 29.5 µM (active) in [10]; 24.3 µM (active) in [11]; 9.27 µM (active) in [12]. Further, the concentration at half-maximal activity (AC50) in test [13] was 32.5 µM (active); in test [14] it was 26.8 µM (active); in test [15] it was 31.4 µM (active); in [16], 20 µM (active); in test [17], 34.1 µM (active); in test [18] it was 32.6 µM (active). For the same molecule, the AC50 in [19] is 29.7 µM (active); in test [20], 29.2 µM (active).
Consider `CC[Si](OC(C)=O)(OC(C)=O)OC(C)=O`, for which the outcome in test [1], in test [2], in [3], in [4], in [5] and in test [6] was inactive. Moreover, the result in test [7], in test [8], in [9], in [10], in test [11] and in [13] was inactive. Further, the result in [14], in test [15], in test [16], in test [17], in test [18] and in test [19] was inactive. Further, in test [20], the result was inactive. The half-maximal activity concentration (AC50) in [16] was 0.626 µM (active).
Regarding `Cc1cc(C2(c3cc(C)c(O)cc3C)OS(=O)(=O)c3ccccc32)c(C)cc1O`, the outcome in [1], in test [2], in test [3], in test [4], in test [5] and in test [7] was inactive. Also, the result in test [8], in test [9], in test [10], in [11], in test [13] and in [14] was inactive. The result in test [15], in [16], in [17], in [18], in [19] and in [20] was inactive. For the same molecule, the AC50 in test [6] is 20 µM (active) and 4.95 µM (active).
